Among the data in PubChem BioAssay AID1259313 (Sanford-Burnham Center for Chemical Genomics, 2017) are Tm shift relative to glycine control values, retold here.

About 8,500 (2.5%) of roughly 340,000 compounds were called active. Only a selection was taken, and actives are over-represented in it overall. A number with no mark means an inactive call.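 How the source made its calls: active means melting temperature shift of at least 10% of the positive control shift, at one fixed dose; inactive means the rest.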

This assay has as its system Glutamate receptor ionotropic, NMDA 3A (GRIN3A) ligand-binding domain. Kind of assay: NR3A LBD thermal stabilization by compounds – biophysical, differential scanning fluorimetry, uHTS, primary screen (AID 1259313). Particulars: at 25 µM, active compounds read high, 0% = protein alone, 100% = glycine-bound protein. On the technique in general: Differential scanning fluorimetry follows unfolding on heating by fluorescence.
Take `Nc1ccc(S(=O)(=O)Nc2nccc(/C=C/c3ccc(Br)s3)n2)cc1`: the Tm shift relative to glycine control is 3.72%.
Take `CSc1cccc(NC(=S)N(Cc2ccccc2)Cc2ccccn2)c1`: the Tm shift relative to glycine control was -4.28%.
With `Cc1cc(NC(=O)COc2ccc([N+](=O)[O-])cc2)no1`, the Tm shift relative to glycine control was 1.03%.
As to `COCCNC(=O)Nc1ccc2nc(-c3ccco3)c(-c3ccco3)nc2c1`, the Tm shift relative to glycine control is -1.95%.
As for `CC(CO)N1CCS(=O)(=O)CC1` (stereo not given), the Tm shift relative to glycine control is 0.09%.
Consider `CCS(=O)(=O)Nc1cccc(-c2cc(-c3ccccc3)c3cc(C)ccc3n2)c1`, for which the Tm shift relative to glycine control is 10.6% (active).
As for `CS/C(=C\[N+](=O)[O-])Nc1ccc(C)cc1`, the Tm shift relative to glycine control is -1.04%.
In the case of `O=C(c1ccc(OC2CCN(Cc3ccccn3)CC2)cc1)N1CCCCCC1`, the Tm shift relative to glycine control was 0.85%.
For `O=C(CCNC(=O)c1ccccc1)NN=Cc1ccc(Br)o1`, the Tm shift relative to glycine control was -3.41%.
On to `CN(C)S(=O)(=O)c1ccc(C(=O)NCC2(N3CCOCC3)CCCCC2)cc1`, for which the Tm shift relative to glycine control was -0.34%.
Consider `O=C(NCc1ccco1)C(c1ccncc1)N(C(=O)Cn1nnc2ccccc21)c1ccccc1` (stereo not given), for which the Tm shift relative to glycine control is -1.69%.
For the molecule `Cc1cc(C)cc(NC(=O)CSc2ccccc2)c1`, the Tm shift relative to glycine control is 0.84%.
In the case of `CCCCSc1nc2c(c(=O)n1CC)SC(C)C2` (stereo not given), the Tm shift relative to glycine control is -2.48%.
On to `N#Cc1ccccc1NC(=O)c1cccc(COc2ccc(Cl)cc2Cl)c1`, for which the Tm shift relative to glycine control is 7.12%.
Take `O=C(NC(=S)Nc1ccc(NC(=O)c2cccs2)cc1)c1ccc([N+](=O)[O-])cc1`: the Tm shift relative to glycine control is 24.7% (active).
Consider `CNC(=O)c1[nH]cnc1C(=O)N[C@@H](CC(C)C)C(=O)OCc1ccccc1`, for which the Tm shift relative to glycine control is -3.33%.
For `O=C(CNS(=O)(=O)c1cccc(C(F)(F)F)c1)Nc1ccccc1F`, the Tm shift relative to glycine control is -1.13%.
With `CCC(=O)N1CCc2cc(Br)c(S(=O)(=O)NCCN3CCCCC3CC)cc21` (stereo not given) the figure was 12.6% (active).
On to `CCOCCCNC(=O)C(NC(=O)CNC(=O)c1ccccc1)c1ccc(C)cc1` (stereo not given), for which the Tm shift relative to glycine control was -0.17%.
With `Cc1nc(/N=C(\N)NC(=O)NC2CCCCC2)nc2ccccc12` the figure was -0.41%; with `CC(=O)c1ccccc1NC(=O)C1CC(=O)N(c2ccc3c(c2)OCCO3)C1` (stereo not given), -0.26%.
Regarding `Cc1csc(NC(=O)CSc2nc(=O)cc(N)n2-c2ccc(F)cc2)n1`, the Tm shift relative to glycine control is -0.09%.
Turning to `O=C(Nc1ccc2ccccc2c1)Nc1ccc2snnc2c1`, the Tm shift relative to glycine control is 157% (active).
With `Cn1c(N)c(C(=O)COC(=O)c2ccc3ccccc3c2)c(=O)n(C)c1=O`, the Tm shift relative to glycine control is -3.76%.
In the case of `NS(=O)(=O)c1ccc(NC(=S)Nc2ccc(Br)c(Cl)c2)cc1`, the Tm shift relative to glycine control is 26.7% (active).
Turning to `O=C(CN1CCOCC1)Nc1c(Cl)cc(Cl)cc1Cl`, the Tm shift relative to glycine control is -2.33%.
Regarding `O=C(Nc1ccccc1)Nc1nc2ccccc2s1`, the Tm shift relative to glycine control was 26.3% (active).
With `CC(C)OC(=O)c1ccc(NCc2cc(O)ccc2O)cc1Cl` the figure was -1.69%; with `Cc1ccc(-n2nc(C)c(/C=N/NC(=O)c3cccs3)c2Cl)cc1`, -1.88%.
Turning to `COc1ccc(/C=N/NC(=O)Nc2ccc3nsnc3c2)c(OC)c1`, the Tm shift relative to glycine control is -2.88%.
Take `Cc1ccc(C(=O)Nc2nc3ccc(Cl)cc3s2)o1`: the Tm shift relative to glycine control is 11.1% (active).
With `COc1cc(OC)cc(C(=O)N[C@H](C(=O)Nc2nc3ccccc3[nH]2)C(C)C)c1` the figure was -1.04%; with `COc1cc(NC(=O)c2cc([N+](=O)[O-])ccc2Br)ccc1NC(=O)c1ccco1`, -2.17%.
`COC(=O)Cn1c(=NC(=O)c2cc(OC)c(OC)c(OC)c2)sc2cc(OC)ccc21`: the Tm shift relative to glycine control was 4.34%.
As to `Clc1ccc(Cc2nnc(-c3cccs3)o2)cc1`, the Tm shift relative to glycine control was -0.55%.
`O=C(Nc1ccc(N2CCOCC2)cc1)c1cccc(S(=O)(=O)N2CCOCC2)c1`: the Tm shift relative to glycine control was 1.57%.
`COC(=O)Cn1cnc2scc(-c3ccc(C)c(C)c3)c2c1=O`: the Tm shift relative to glycine control is 0%.
`O=C(/C=C\NCC(=O)c1ccccc1)c1ccccc1`: the Tm shift relative to glycine control was 12.7% (active).
Regarding `O=C(CO/N=C/c1ccc(OC(F)F)cc1)NCc1ccc(F)cc1`, the Tm shift relative to glycine control was -0.25%.
Turning to `Cc1oc2c(F)c(F)c(F)c(F)c2c1S(=O)(=O)Nc1cccc(C(F)(F)F)c1`, the Tm shift relative to glycine control is 29.7% (active).
As to `O=C(NC(Cc1ccc(O)cc1)C(=O)O)/C(=C/c1ccccc1)NC(=O)c1ccccc1` (stereo not given), the Tm shift relative to glycine control was -1.28%.
With `CC(N=Cc1nc(-c2ccccc2)oc1O)c1ccccc1` (stereo not given) the figure was 1.17%.
As to `C=CCSc1nsc(NC(=O)Nc2cccc(C(C)=O)c2)n1`, the Tm shift relative to glycine control was 15.6% (active).
On to `OCCCNc1nccc(-c2cc(Nc3cccc(Cl)c3)ncn2)n1`, for which the Tm shift relative to glycine control was 21.3% (active).
As to `Cc1ccc(S(=O)(=O)N2CCCCC2)cc1NC(=O)CCNC(=O)c1ccccc1`, the Tm shift relative to glycine control was 10.2% (active).
Turning to `Cc1cc(=O)oc2c1ccc1ccccc12`, the Tm shift relative to glycine control was 0.49%.
In the case of `c1c2c(cc3sc(N4CCCCC4)nc13)OCCO2`, the Tm shift relative to glycine control was 8.4%.
With `CCc1cccc(CC)c1NC(=S)NCc1ccc2[nH]c(C)cc2c1` the figure was -6.16%.
With `Cc1ccc(-c2c3c(=O)n(C)c(=O)n(C)c3cn2-n2cnnc2)cc1`, the Tm shift relative to glycine control is -0.82%.
With `CCCCn1c(N)c(N(CC)C(=O)c2ccccc2C(F)(F)F)c(=O)[nH]c1=O` the figure was -1.66%; with `O=C(CSc1ccccc1)Nc1ccc(NC(=O)c2ccco2)cc1`, 11.8% (active).
Consider `O=C1NC(c2ccccc2)Cc2ccncc21` (stereo not given), for which the Tm shift relative to glycine control was 0.42%.
Consider `O=C(O)c1cccnc1Sc1ncnc2sc3c(c12)CCC3`, for which the Tm shift relative to glycine control was -2.96%.
The same measure for `COc1ccc(OC)c(C2C3=C(N=c4s/c(=C\c5cccc(O)c5)c(=O)n42)c2ccccc2CC3)c1` (stereo not given): 17.9% (active); for `COc1ccc(CNC(=O)CCCn2nc(C)c([N+](=O)[O-])c2C)cc1`: 2.36%; for `COc1ccc(NC(=O)C(=O)NCC(=O)Nc2cccc(C(F)(F)F)c2)cc1`: 7.67%.
With `CCOc1ccc(Cn2nnc(C(=O)Nc3ccc(OC)cc3OC)c2N)cc1`, the Tm shift relative to glycine control was 2.21%.
As to `Cc1ccc(OC(=O)CCC(=O)Nc2ccc(Br)cc2)cc1`, the Tm shift relative to glycine control was 0.17%.
The same measure for `CSc1nsc(NC(=O)Nc2ccccc2)n1`: 19.7% (active).
Turning to `O=c1cc(-c2ccccc2)[nH]c2cc(F)ccc12`, the Tm shift relative to glycine control is -1.79%.
In the case of `CCOc1cc2[nH]c(=S)n(CCN3CCCCC3C)c(=O)c2cc1OCC` (stereo not given), the Tm shift relative to glycine control is 0.59%.
The same measure for `O=C(NCCc1c[nH]c2ccccc12)c1cc2ccccc2oc1=O`: -6.92%; for `Cc1ccc(NC(=O)Cc2nc(COC(=O)C(C)NS(=O)(=O)c3ccc(C)cc3)cs2)cc1` (stereo not given): -1.68%; for `OC(CNCc1ccc(Cl)c(Cl)c1)c1ccccc1` (stereo not given): 2.04%.
For the molecule `CCNC(=S)Nc1ccc(OC(F)(F)F)cc1`, the Tm shift relative to glycine control was -1.13%.
With `CNC(=O)c1sc(Nc2ccc(OCc3ccccc3)cc2)nc1C` the figure was 33.7% (active); with `CC(C)CN1CCNC(=O)C1CC(=O)N(C)CC1CCOCC1` (stereo not given), 0.85%.
`CC12CCC(C(=O)N3CCN(c4ncccn4)CC3)(c3nc4ccccc4nc31)C2(C)C` (stereo not given): the Tm shift relative to glycine control is -1.28%.
In the case of `O=C(Nc1ccc(N2CCN(C(=O)C3CC3)CC2)cc1)c1cccs1`, the Tm shift relative to glycine control was 0.36%.
On to `CN(C)CCCn1c(N)c(C#N)c2nc(C#N)c(C#N)nc21`, for which the Tm shift relative to glycine control was -3.53%.
Turning to `C=CCn1c(=NC(=O)c2cccs2)sc2cc(NC(C)=O)ccc21`, the Tm shift relative to glycine control was 2.65%.
The same measure for `O=C(Nc1ccncc1)c1cc2ccccc2o1`: -15%.
In the case of `O=C(NN=Cc1ccccc1O)C(=O)NN=Cc1ccccc1O`, the Tm shift relative to glycine control was -0.25%.
`Oc1cccc(C2c3[nH]c4ccccc4c3CCN2Cc2cnn(-c3ccccc3)c2)c1` (stereo not given): the Tm shift relative to glycine control is 9.57%.
With `CC[C@]12c3[nH]c4cc(CCC(=O)N(C)C)ccc4c3CCN1C(=O)[C@@H](CC(=O)NCC13CC4CC(CC(C4)C1)C3)C[C@@H]2C(=O)N1CCN(C(=O)C2CC2)CC1` the figure was -2.56%; with `COCC(C)OC(=O)c1c(N)n(CCCN2CCOCC2)c2nc3ccccc3nc12` (stereo not given), -0.69%; with `CCCCC1(C(=O)OCC)NC(c2ccc(O)cc2)C2C(=O)N(c3ccccc3)C(=O)C21` (stereo not given), -1.17%.
With `CC(=O)N1CCN(C(=O)c2cc(-c3ccc(C)o3)nc3ccccc23)CC1` the figure was 40% (active); with `COc1ccc(C(=O)N2CCCCC2C(=O)Nc2ccc(-n3nc(C)cc3C)cc2)o1` (stereo not given), 6.75%.
`Cc1n[nH]c(=O)c2c(NC(=O)COC(=O)c3ncc(Cl)c(Cl)c3Cl)oc(C)c12`: the Tm shift relative to glycine control is 4.91%.
Consider `O=C(/C=C/c1ccc(F)cc1)Nc1cccc(S(=O)(=O)Nc2cccc(C(F)(F)F)c2)c1`, for which the Tm shift relative to glycine control was 1.46%.
The same measure for `NS(=O)(=O)c1ccc(NC(=S)NC(=O)c2cccc(Br)c2)cc1`: -9.81%.
For the molecule `Cn1c(C(=O)OC(C(=O)NC2CCCCC2)c2ccccn2)cc2sccc21` (stereo not given), the Tm shift relative to glycine control was -2.22%.
As for `CC(C)=CCCC1(C)C=Cc2c(ccc3c2[nH]c2cc(O)c(C)cc23)O1` (stereo not given), the Tm shift relative to glycine control is 22.5% (active).
`Cc1cccc(NC(=O)Cn2c(=O)n(Cc3ccccc3)c(=O)c3c(C)c(C)sc32)c1`: the Tm shift relative to glycine control is 8.62%.
On to `C[n+]1ccc(/C=C/c2c[nH]c3ccccc23)cc1`, for which the Tm shift relative to glycine control is -3.88%.
`O=S(=O)(c1ccc(F)cc1)N1CCN(C(=S)NC2CCCC2)CC1`: the Tm shift relative to glycine control was 1.46%.
Turning to `COc1ccc(C(CNC(=O)c2cccnc2SC)N2CCOCC2)cc1` (stereo not given), the Tm shift relative to glycine control was -0.34%.
On to `Cc1ccc(OCC(=O)Nc2ccc(NC(=O)c3cccs3)cc2)c(C)c1`, for which the Tm shift relative to glycine control was 0.85%.
The same measure for `Cc1cc(-n2nc(C)cc2C)n2ncc(-c3ccccc3)c2n1`: 0.25%.
